Measured values reported in PubChem BioAssay (Tox21).
Results filed as inconclusive are left out. Activity calls are given as the source filed them. Unless noted, calls come from the whole dose curve; as a rule, active = well fitted curve in the direction sought with a large enough effect in the repeat runs; inconclusive = weak or mixed curves; inactive = no such curve, though single readings can be large; an effect the other way counts as inactive or inconclusive.

Assays:
[1] = qHTS assay to identify small molecule agonists of the hypoxia (HIF-1) signaling pathway - cell viability counter screen (AID 1224844; calls by dose curve; note: nearly all actives have a fitted effect of over 50% in size)
In short: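 Cytotoxicity was measured in parallel with the HRE-driven beta-lactamase readout: after 17 hrs of compound exposure at 37C, HRE-bla ME-180 cells received CellTiter-Glo and luminescence was recorded 30 min later.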

[2] = qHTS assay to identify small molecule agonists of H2AX (AID 1224845; active = well fitted activation curve with a large enough effect in the signal ratio in the repeat runs, not every such curve was filed as active; the % refers to the signal ratio)
In short: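 Wild-type CHO-K1 cells, plated overnight, exposed 3hr at 37C to 15 concentrations (0.76% DMSO final). Lysed, then HTRF anti-pH2AX (S139) cryptate and anti-H2AX-d2 antibodies, 24 hr room temperature; 665/620 nm emission read.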

[3] = qHTS assay to identify small molecule agonists of the hypoxia (HIF-1) signaling pathway (AID 1224846; active = well fitted activation curve with a large enough effect in the signal ratio in the repeat runs, not every such curve was filed as active; the % refers to the signal ratio)
In short: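 Compounds from the Tox21 10K library, dissolved in DMSO, are tested for induction of a hypoxia response element–controlled beta-lactamase reporter in ME-180 cells. Exposure lasts 17 hrs at 37C after a 5 hr settling period, followed by CCF4-AM FRET substrate.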

[4] = qHTS assay to identify small molecule agonists of H2AX - cell viability counter screen (AID 1224847; calls by dose curve; note: top concentration of the series differs between compounds; nearly all actives have a fitted effect of over 30% in size)
In short: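 For this counter screen, overnight-attached CHO-K1 cells received test compounds (15 concentrations, 0.76% DMSO final); 3 hr later at 37C, CellTiter-Glo reagent was added and luminescence recorded after 30 min at room temperature.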

[5] = qHTS RealTime-Glo MT Cell Viability Assay in HepG2 cells - 24 hour (AID 1224867); note: nearly all actives have a fitted effect of over 50% in size; note: potency is the fitted concentration of half-maximal effect
In short: (§1)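 HepG2 cells (600/well) were dispensed with RealTime-Glo reagents, incubated 5 h at 37 °C, then treated with compounds in DMSO for up to 40 h. Nonlytic NanoLuc luminescence reflecting viable cells was read at each stated time point.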

[6] = qHTS RealTime-Glo MT Cell Viability Assay in HEK293 cells - 32 hour (AID 1224868); note: nearly all actives have a fitted effect of over 50% in size; note: potency is the fitted concentration of half-maximal effect; for activity change, negative = cytotoxic: top concentration of the series differs between compounds
In short: (§2)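 HEK293 cells seeded with NanoLuc/prosubstrate reagent, rested 5 h at 37 C, then dosed and kept at 37 C up to 40 h. Nonlytic real-time luminescence from viable cells read at 0, 8, 16, 24, 32 and 40 h.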

[7] = A CellTox Green Cytotoxicity Assay to monitor cytotoxicity in HEK293 cells - 0 hour (AID 1224869); note: nearly all actives have a fitted effect of over 50% in size
In short: (§3)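 Cells (HEK293, 600/well) and dye reagent are dispensed together. After 5 h at 37 C, 23 nL compound is pinned in. Plates stay at 37 C for 40 h with fluorescence read at 0h, 8h, 16h, 24h, 32h and 40h.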

[8] = qHTS RealTime-Glo MT Cell Viability Assay in HepG2 cells - 40 hour (AID 1224870); note: nearly all actives have a fitted effect of over 50% in size; note: potency is the fitted concentration of half-maximal effect
In short: (§4)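 HepG2 cells (600/well) mixed with RealTime-Glo MT reagent, settled 5 h at 37 C/5% CO2 before compound addition. Nonlytic NanoLuc luminescence from viable-cell prosubstrate reduction read repeatedly during 40 h treatment at 37 C.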

[9] = A CellTox Green Cytotoxicity Assay to monitor cytotoxicity in HEK293 cells - 40 hour (AID 1224871); note: nearly all actives have a fitted effect of over 45% in size; note: potency is the fitted concentration of half-maximal effect
In short: as §3

[10] = qHTS RealTime-Glo MT Cell Viability Assay in HEK293 cells - 16 hour (AID 1224872)
In short: as §2

[11] = qHTS RealTime-Glo MT Cell Viability Assay in HepG2 cells - 8 hour (AID 1224873); note: nearly all actives have a fitted effect of over 55% in size; note: potency is the fitted concentration of half-maximal effect
In short: as §4

[12] = qHTS RealTime-Glo MT Cell Viability Assay in HEK293 cells - 40 hour (AID 1224874); details: RealTime-Glo luminescence; max response: active compounds read low; note: nearly all actives have a fitted effect of over 50% in size; note: potency is the fitted concentration of half-maximal effect
In short: (§5)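 Real-time viability in HEK293: signal arises when living cells convert a prosubstrate for NanoLuc in the medium, so luminescence tracks viable cell number. Compound (23 nL, DMSO) added 5 h post-seeding; kinetic reads at 0–40 h, 37 C.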

[13] = A CellTox Green Cytotoxicity Assay to monitor cytotoxicity in HEK293 cells - 24 hour (AID 1224875); note: nearly all actives have a fitted effect of over 45% in size
In short: as §3

[14] = A CellTox Green Cytotoxicity Assay to monitor cytotoxicity in HepG2 cells - 16 hour (AID 1224876); note: nearly all actives have a fitted effect of over 45% in size
In short: (§6)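 Cells and non-lytic dye reagent are dispensed together (600 HepG2 cells/well) and incubated 5 h before DMSO compound transfer. Kinetic fluorescence is then recorded in the same wells during 40 h at 37 C.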

[15] = qHTS RealTime-Glo MT Cell Viability Assay in HepG2 cells - 32 hour (AID 1224877); note: nearly all actives have a fitted effect of over 55% in size; note: potency is the fitted concentration of half-maximal effect
In short: as §1

[16] = A CellTox Green Cytotoxicity Assay to monitor cytotoxicity in HepG2 cells - 24 hour (AID 1224878); note: nearly all actives have a fitted effect of over 45% in size
In short: as §6

[17] = A CellTox Green Cytotoxicity Assay to monitor cytotoxicity in HepG2 cells - 40 hour (AID 1224879); note: nearly all actives have a fitted effect of over 40% in size
In short: as §6

[18] = qHTS RealTime-Glo MT Cell Viability Assay in HEK293 cells - 0 hour (AID 1224880)
In short: as §5

[19] = qHTS assay to identify small molecule antagonists of the estrogen related receptor (ERR) signaling pathway from Tox21 library (AID 1224848); note: nearly all actives have a fitted effect of over 50% in size; note: potency is the fitted concentration of half-maximal effect
In short: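 Compounds dissolved in DMSO are pin-transferred onto ERR reporter cells (2,000 per well) that have settled for 6 h at 37 C. Plates then incubate 18 h at 37 C before ONE-Glo luciferase reagent and a luminescence read 30 min later.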

[20] = qHTS assay to identify small molecule agonists of the estrogen related receptor (ERR) signaling pathway from Tox21 library (AID 1224849; calls by dose curve; note: nearly all actives have a fitted effect of over 15% in size); details: ERR reporter cell line, ONE-Glo luciferase, 18 h; at 92.4 µM (top of the series) unless noted
In short: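 Cells carrying the ERR reporter were plated and allowed to settle for 6 h, exposed to library compounds for 18 h at 37 C, then lysed with ONE-Glo and luminescence measured.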
% is set by controls: 0 for no effect and ±100 for the full control effect.

CCOCC(O)COc1ccc(NC(=O)CC[S+](C)C)cc1 (configuration not stated)
inactive: Potency [1] | Potency [2] | Potency [3] | Potency [4] | Potency [5] | Potency [6] | Potency [7] | Potency [8] | Potency [9] | Potency [10] | Potency [11] | max response [12] 1.67% | Potency [13] | Potency [14] | Potency [15] | Potency [16] | Potency [17] | Potency [18]

O=C(O)c1ccco1
inactive: Potency [1] | Potency [2] | Potency [3] | Potency [4] | Potency [5] | Potency [6] | Potency [7] | Potency [8] | Potency [9] | Potency [10] | max response [12] 9.61% | Potency [13] | Potency [15] | Potency [16] | Potency [17] | Potency [18]

c1ccc(C(O[C@H]2CCCN(CCc3ccc4c(c3)OCO4)C2)c2ccccc2)cc1
inactive: Potency [1] | Potency [2] | Potency [3] | Potency [5] | Potency [8] | Potency [9] | Potency [11] | max response [12] -24.8% | Potency [13] | Potency [15] | Potency [18]

O=C(O)C1(C(=O)Nc2ccc(Cl)cc2Cl)CC1
inactive: Potency [1] | Potency [2] | Potency [3] | Potency [4] | Potency [5] | Potency [6] | Potency [8] | Potency [9] | Potency [10] | Potency [11] | max response [12] -17.6% | Potency [13] | Potency [16] | Potency [17] | Potency [18]

CC(C)C[C@H]1C(=O)N2CCC[C@H]2[C@]2(O)O[C@](NC(=O)[C@@H]3C=C4c5cccc6[nH]c(Br)c(c56)C[C@H]4N(C)C3)(C(C)C)C(=O)N12
active: Potency [19] 14.6 µM | Potency [5] 13.2 µM | Potency [8] 14.8 µM | Potency [11] 13.2 µM | Potency [15] 13.2 µM
inactive: Potency [1] | Potency [2] | Potency [4] | activity change, positive = activation [20] -64.1% [at 42.5 µM] | Potency [7] | Potency [9] | Potency [13] | Potency [14] | Potency [16] | Potency [18]

Nc1cccc(S(=O)(=O)c2cccc(N)c2)c1
inactive: Potency [1] | Potency [2] | Potency [3] | Potency [19] | activity change, positive = activation [20] 0.747% | Potency [5] | Potency [6] | Potency [7] | Potency [9] | Potency [10] | Potency [11] | max response [12] -13.5% | Potency [13] | Potency [14] | Potency [15] | Potency [16] | Potency [17] | Potency [18]

CC(C)=CCC/C(C)=C/CC/C(C)=C/CO
inactive: Potency [1] | Potency [2] | Potency [3] | Potency [5] | Potency [7] | Potency [8] | Potency [11] | Potency [14] | Potency [15] | Potency [16] | Potency [18]

O=CC1CC=CCC1 (configuration not stated)
inactive: Potency [1] | Potency [2] | Potency [3] | Potency [4] | Potency [5] | Potency [6] | Potency [9] | Potency [10] | Potency [11] | max response [12] 10.8% | Potency [13] | Potency [14] | Potency [15] | Potency [16] | Potency [17] | Potency [18]

CCO[C@H](Cc1ccc(OCCc2ccc(OS(C)(=O)=O)cc2)cc1)C(=O)O
inactive: Potency [1] | Potency [2] | Potency [3] | Potency [4] | Potency [5] | Potency [6] | Potency [8] | Potency [9] | Potency [10] | max response [12] 10.3% | Potency [13] | Potency [14] | Potency [16] | Potency [17] | Potency [18]

CCCCC(CC)CN1C(=O)C2C3C=CC(C3)C2C1=O (configuration not stated)
active: Potency [19] 54.5 µM | Potency [9] 30.9 µM
inactive: Potency [1] | Potency [2] | Potency [3] | activity change, positive = activation [20] -33.1% | Potency [5] | Potency [7] | Potency [8] | Potency [11] | Potency [14] | Potency [15] | Potency [16] | Potency [18]

CN(C)c1ccc(C(c2ccccc2)c2ccc(N(C)C)cc2)cc1
inactive: Potency [1] | Potency [2] | Potency [4] | Potency [5] | Potency [7] | Potency [8] | Potency [14] | Potency [15] | Potency [16] | Potency [17] | Potency [18]
active: Potency [19] 34.4 µM

CC(C)(CO)[N+](=O)[O-]
inactive: Potency [1] | Potency [2] | Potency [3] | Potency [4] | Potency [6] | Potency [7] | Potency [8] | Potency [9] | Potency [10] | Potency [11] | max response [12] 3.49% | Potency [13] | Potency [14] | Potency [15] | Potency [16] | Potency [17] | Potency [18]

CCCCC
inactive: Potency [1] | Potency [2] | Potency [3] | Potency [4] | Potency [6] | Potency [8] | Potency [10] | Potency [11] | max response [12] 0.575% | Potency [15] | Potency [16] | Potency [17] | Potency [18]

NCC(=O)O
inactive: activity change, negative = cytotoxicity [1] 0.428% [at 15.8 µM] | activation (H2AX phosphorylation) [2] 0.478% [at 31.6 µM] | activation [3] -0.806% [at 15.8 µM] | activity change, negative = cytotoxicity [4] 1.04% [at 31.6 µM] | activity change, negative = cytotoxic [6] 7.53% [at 15.8 µM] | activity change, negative = cytotoxic [8] 0.792% [at 15.8 µM] | cytotoxicity increase [9] 1.17% [at 15.8 µM] | activity change, negative = cytotoxicity [10] 4.48% [at 15.8 µM] | viability change, negative = cytotoxic [11] 8.37% [at 15.8 µM] | max response [12] 8.51% | activity change [13] -2.36% [at 15.8 µM, active compounds read high] | cytotoxicity increase [14] 8.58% [at 15.8 µM] | cytotoxicity [16] 7.92% [at 15.8 µM] | cytotoxicity increase [17] 1.98% [at 15.8 µM] | activity change, negative = cytotoxicity [18] -1.51% [at 15.8 µM]

Cc1nn(C)c(Oc2ccccc2)c1/C=N/OCc1ccc(C(=O)OC(C)(C)C)cc1
active: Potency [19] 0.0049 µM | Potency [6] 0.0044 µM | Potency [12] 0.0062 µM
inactive: Potency [1] | Potency [2] | Potency [3] | activity change, positive = activation [20] -44.6% | Potency [7] | Potency [8] | Potency [9] | Potency [11] | Potency [13] | Potency [14] | Potency [15] | Potency [16] | Potency [18]
